An excerpt weighted towards active compounds, which were near 1.1% of everything screened.
RPL19A TOR yeast – alters RPL19A-GFP fluorescence in TOR pathway yeast screen; S. cerevisiae RPL19A-GFP strain, flow cytometry, 3 h; stronger effect = lower value; percent response vs DMSO, % at 10 µM; 0.3% of 330,000 active; AID 2025;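 active = percent response vs DMSO below 50%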;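 also: median channel GFP fluorescence of the barcoded RPL19A-GFP strain; ratio of sample median GFP to plate DMSO average so 100% = DMSO; lower means less RPL19A-GFP as with rapamycin TOR inhibition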
VLA-4 inh – inhibition in a human VLA-4 binding assay. P13612. VLA-4 expressing cells, ligand binding flow cytometry. inhibition, % (about 7 µM as worked out from the volumes in the protocol). 0.2% of 330,000 active. AID 2557; in the data active = inhibition above about 50%
Target sequence (P13612 whole entry, looked up): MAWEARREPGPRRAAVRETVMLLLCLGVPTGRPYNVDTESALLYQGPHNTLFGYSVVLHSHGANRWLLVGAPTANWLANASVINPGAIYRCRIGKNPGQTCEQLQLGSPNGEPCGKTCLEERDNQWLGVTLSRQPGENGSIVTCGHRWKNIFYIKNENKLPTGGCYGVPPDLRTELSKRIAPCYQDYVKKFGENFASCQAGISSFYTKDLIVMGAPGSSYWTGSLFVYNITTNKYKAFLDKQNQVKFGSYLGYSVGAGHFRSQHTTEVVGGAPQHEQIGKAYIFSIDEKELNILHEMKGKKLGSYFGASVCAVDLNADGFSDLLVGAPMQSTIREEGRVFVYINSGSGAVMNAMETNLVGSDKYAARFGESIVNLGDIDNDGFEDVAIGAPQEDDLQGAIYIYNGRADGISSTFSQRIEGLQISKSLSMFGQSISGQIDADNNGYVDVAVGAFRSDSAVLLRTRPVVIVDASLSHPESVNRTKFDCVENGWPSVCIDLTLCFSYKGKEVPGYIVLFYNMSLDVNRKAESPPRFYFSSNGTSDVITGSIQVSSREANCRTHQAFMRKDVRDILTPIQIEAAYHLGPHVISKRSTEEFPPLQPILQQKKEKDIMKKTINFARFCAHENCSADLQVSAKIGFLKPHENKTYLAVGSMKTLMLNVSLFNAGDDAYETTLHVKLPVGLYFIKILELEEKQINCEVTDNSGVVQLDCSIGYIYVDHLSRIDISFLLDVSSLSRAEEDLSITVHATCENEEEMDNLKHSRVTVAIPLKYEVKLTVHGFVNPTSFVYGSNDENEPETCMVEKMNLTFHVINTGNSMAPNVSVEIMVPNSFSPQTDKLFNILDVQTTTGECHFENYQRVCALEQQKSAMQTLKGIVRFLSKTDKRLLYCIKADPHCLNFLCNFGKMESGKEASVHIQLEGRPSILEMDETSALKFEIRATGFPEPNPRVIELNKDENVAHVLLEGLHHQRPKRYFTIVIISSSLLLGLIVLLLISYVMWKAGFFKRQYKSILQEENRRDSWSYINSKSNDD
MEP2-GFP yeast – modulators of TOR pathway MEP2-GFP in S. cerevisiae; GFP response vs DMSO, % at 10 µM; 0.51% of 330,000 active; S. cerevisiae MEP2-GFP strain, flow cytometry GFP, 3 h; 100% = DMSO control level; AID 2016;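 active = GFP response versus DMSO above a set limit, roughly screen mean plus 3 SD, cut at about 180% in these data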;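 also: median GFP fluorescence of the barcode-gated MEP2-GFP cells per well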
AGP1-GFP MLPCN – alters AGP1-GFP fluorescence in TOR pathway yeast screen. S. cerevisiae AGP1-GFP multiplex flow cytometry, 3 h; GFP as percent of DMSO wells. GFP response vs DMSO, % at 10 µM. 0.02% of 320,000 active. AID 2066;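 active = GFP response relative to DMSO above a set limit, near screen average plus 3 SD, cut at about 150% in these data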;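 also: median GFP channel fluorescence of the gated AGP1 strain per well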
LAP4-GFP MLPCN – yeast TOR pathway LAP4-GFP modulation | S. cerevisiae LAP4-GFP multiplex, flow cytometry GFP, 3 h; median GFP as percent of DMSO wells | GFP response vs DMSO, % at 10 µM | 0.34% of 320,000 active | AID 2023;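 active = GFP response vs DMSO above a set limit, about the screen mean plus 3 SD, cut at about 150% in these data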
CIT2 TOR yeast – alters CIT2-GFP fluorescence in TOR pathway yeast screen | S. cerevisiae CIT2-GFP strain, flow cytometry, 3 h; 100 means same as DMSO wells | GFP response vs DMSO, % at 10 µM | 0.065% of 320,000 active;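 active = GFP response relative to DMSO above a set limit, near the screen mean plus 3 SD, cut at about 150% in these data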;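 also: ratio of well median GFP fluorescence to mean of DMSO wells on the plate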
VLA-4 allo CP – human VLA-4 allosteric modulation in cherry picked compounds; U937 cells, HUTS-21 LIBS mAb binding, flow cytometry; LDV ligand present at threefold Kd; inhibition, % at 6.7 µM; shares compounds with VLA-4 inh; 2% of 1,300 active; in the data active = inhibition above about 40%;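 also: 0% = ligand without compound and 100% = no ligand background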
* = called active by the depositor.

For CC1=C(C(=O)OCc2ccccc2)C(c2ccccc2[N+](=O)[O-])NC(=O)N1C (configuration not stated) the results were RPL19A TOR yeast 104, VLA-4 inh 17, MEP2-GFP yeast 100, AGP1-GFP MLPCN 103, LAP4-GFP MLPCN 87 and CIT2 TOR yeast 115.
For COc1cc(OC)c([N+](=O)[O-])cc1/C=N/NC(=O)c1ccncc1 the results were RPL19A TOR yeast 93, VLA-4 inh 5, MEP2-GFP yeast 94, AGP1-GFP MLPCN 101, LAP4-GFP MLPCN 102 and CIT2 TOR yeast 99.
NC(=O)Cn1c(=O)n(CCC(=O)NCCSCc2ccccc2)c(=O)c2ccccc21 was read as RPL19A TOR yeast 96, VLA-4 inh -3, MEP2-GFP yeast 101, AGP1-GFP MLPCN 100, LAP4-GFP MLPCN 99 and CIT2 TOR yeast 99.
For CC1(C)CC(N2CCCC2)=CC(=[N+]2CCCCC2)C1 the results were RPL19A TOR yeast 102, VLA-4 inh 50*, MEP2-GFP yeast 101, AGP1-GFP MLPCN 103, LAP4-GFP MLPCN 106, CIT2 TOR yeast 97 and VLA-4 allo CP -9.
`NS(=O)(=O)c1ccc(CNC(=O)C2CCCN2C(=O)c2cccs2)cc1` (configuration not stated) gave RPL19A TOR yeast 105, VLA-4 inh 6, MEP2-GFP yeast 106, AGP1-GFP MLPCN 99, LAP4-GFP MLPCN 91 and CIT2 TOR yeast 105.
For C[C@H]1CN([C@@H](C)CO)C(=O)c2cccc(NC(=O)C3CC3)c2O[C@H]1CN(C)S(=O)(=O)c1ccccc1 the results were VLA-4 inh 20.
`Cc1cc(=O)n2nc(N3CCC(C(=O)NCC(C)c4ccccc4)CC3)sc2n1` (configuration not stated) gave RPL19A TOR yeast 101, VLA-4 inh 17, MEP2-GFP yeast 114, AGP1-GFP MLPCN 105, LAP4-GFP MLPCN 105 and CIT2 TOR yeast 103.
Screening Cc1c(NC(=O)C2CCN(S(=O)(=O)c3ccc(Cl)cc3)CC2)c(=O)n(-c2ccccc2)n1C returned RPL19A TOR yeast 97, VLA-4 inh 13, MEP2-GFP yeast 101, AGP1-GFP MLPCN 95, LAP4-GFP MLPCN 96 and CIT2 TOR yeast 94.
`O=C(CS(=O)(=O)c1ccccc1)c1cc2cc(F)ccc2oc1=O` gave RPL19A TOR yeast 103, VLA-4 inh 15, MEP2-GFP yeast 97, AGP1-GFP MLPCN 105, LAP4-GFP MLPCN 99 and CIT2 TOR yeast 98.
`O=C(NCc1ccccc1)C1CCCN(C(=O)Nc2ccccc2)C1` (configuration not stated) gave RPL19A TOR yeast 100, VLA-4 inh 75*, MEP2-GFP yeast 100, AGP1-GFP MLPCN 100, LAP4-GFP MLPCN 101, CIT2 TOR yeast 92 and VLA-4 allo CP 0.
Screening O=C(O)c1ccccc1C(=O)N1N=C(c2ccccc2)CC1c1ccccc1O (configuration not stated) returned RPL19A TOR yeast 102, VLA-4 inh 21, MEP2-GFP yeast 101, AGP1-GFP MLPCN 94, LAP4-GFP MLPCN 91 and CIT2 TOR yeast 98.
Screening O=C(N/C(=C\c1cccc([N+](=O)[O-])c1)C(=O)N1CCOCC1)c1cccc(Br)c1 returned RPL19A TOR yeast 107, VLA-4 inh -2, MEP2-GFP yeast 101, AGP1-GFP MLPCN 100, LAP4-GFP MLPCN 87 and CIT2 TOR yeast 112.
For CCc1ccccc1NC(=O)C1NC(=O)CC1c1ccccc1 (configuration not stated) the results were RPL19A TOR yeast 97, VLA-4 inh 56*, MEP2-GFP yeast 97, AGP1-GFP MLPCN 99, LAP4-GFP MLPCN 97, CIT2 TOR yeast 101 and VLA-4 allo CP 4.
C[C@@H](C(O)c1ccccc1)N(C)C(=O)CCc1ccccc1 (some centres not stated) was read as RPL19A TOR yeast 108, VLA-4 inh 21, MEP2-GFP yeast 94, AGP1-GFP MLPCN 97, LAP4-GFP MLPCN 130 and CIT2 TOR yeast 108.
`CCOC(=O)C1(S(=O)(=O)c2ccccc2)CCN(Cc2ccc(Cl)cc2)CC1` gave RPL19A TOR yeast 96, VLA-4 inh 74*, MEP2-GFP yeast 100, AGP1-GFP MLPCN 102, LAP4-GFP MLPCN 102, CIT2 TOR yeast 98 and VLA-4 allo CP -1.
`CC(C)=N/N=C(/c1ccc([N+](=O)[O-])cc1)C12CN3CN(CN(C3)C1)C2` gave RPL19A TOR yeast 101, VLA-4 inh 41, MEP2-GFP yeast 98, AGP1-GFP MLPCN 98, LAP4-GFP MLPCN 96, CIT2 TOR yeast 101 and VLA-4 allo CP -7.
`O=C(/C=C/c1ccccc1F)c1cccc([N+](=O)[O-])c1` gave RPL19A TOR yeast 101, VLA-4 inh 22, MEP2-GFP yeast 104, AGP1-GFP MLPCN 95, LAP4-GFP MLPCN 93 and CIT2 TOR yeast 100.
Screening CC(C)CC(=O)Nc1ccc2c(c1)nc(CCN1CCOCC1)n2C returned RPL19A TOR yeast 107, VLA-4 inh 43, MEP2-GFP yeast 106, AGP1-GFP MLPCN 105, LAP4-GFP MLPCN 90, CIT2 TOR yeast 107 and VLA-4 allo CP -18.
Screening O=C(O)CCN1CCc2ccccc2C1c1ccncc1 (configuration not stated) returned RPL19A TOR yeast 103, VLA-4 inh 7, MEP2-GFP yeast 109, AGP1-GFP MLPCN 102, LAP4-GFP MLPCN 98 and CIT2 TOR yeast 114.
`COc1ccccc1-n1nnnc1SCC(=O)Nc1ccc(C)c(N)c1` gave RPL19A TOR yeast 102, VLA-4 inh 54*, MEP2-GFP yeast 98, AGP1-GFP MLPCN 101, LAP4-GFP MLPCN 103, CIT2 TOR yeast 99 and VLA-4 allo CP 3.
Screening Cc1nn(CC(=O)NCCN2CCOCC2)c(=O)c2ccccc12 returned RPL19A TOR yeast 101, VLA-4 inh 12, MEP2-GFP yeast 102, AGP1-GFP MLPCN 100, LAP4-GFP MLPCN 92 and CIT2 TOR yeast 87.
Screening Cc1c(NC(=O)Nc2ccc(Cl)c(Cl)c2)c(=O)n(-c2ccccc2)n1C returned RPL19A TOR yeast 97, VLA-4 inh 65*, MEP2-GFP yeast 103, AGP1-GFP MLPCN 98, LAP4-GFP MLPCN 96, CIT2 TOR yeast 94 and VLA-4 allo CP 8.
O=[N+]([O-])c1c(NCCCO)cc(Sc2nc3ccccc3s2)c2nonc12 was read as RPL19A TOR yeast 98, VLA-4 inh 19, MEP2-GFP yeast 98, AGP1-GFP MLPCN 98, LAP4-GFP MLPCN 113 and CIT2 TOR yeast 90.
CCOc1ccc(C(C)NC(=O)c2ccc3c(c2)NC(=O)C(C)S3)cc1OCC (configuration not stated) was read as RPL19A TOR yeast 96, VLA-4 inh -32, MEP2-GFP yeast 95, AGP1-GFP MLPCN 96, LAP4-GFP MLPCN 104 and CIT2 TOR yeast 93.

Assay outcomes from PubChem.
